Screening data deposited in PubChem BioAssay by several laboratories.
AI-2 QS modul: modulators of Vibrio harveyi AI-2 quorum sensing system; activity change, % at 7.5 µM; 300,000 tested, 0.4% active; Vibrio harveyi JMH597 AI-2 luminescence/OD600 ratio, 9 h; hits give low values; strain lacks LuxN and CqsS sensors; 0 = neutral-control median; in the data active = activity change below about -75%, passing the limit was not always enough;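 also: luminescence divided by OD600 gain over 9 h not by final OD600 alone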
sPLA2-III inh: Inhibits HGIII-sPLA2 liposome hydrolysis, primary screen; QFRET BODIPY PC-A2 liposome hydrolysis, fluorescence; 370,000 tested, 0.56% active; AID 743126; inhibition, % at 12.2 µM;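 active = inhibition above mean plus 3 SD of compounds lying within the high and low control bounds, cut at about 19% in these data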
Target sequence (Q9NZ20 whole entry, looked up): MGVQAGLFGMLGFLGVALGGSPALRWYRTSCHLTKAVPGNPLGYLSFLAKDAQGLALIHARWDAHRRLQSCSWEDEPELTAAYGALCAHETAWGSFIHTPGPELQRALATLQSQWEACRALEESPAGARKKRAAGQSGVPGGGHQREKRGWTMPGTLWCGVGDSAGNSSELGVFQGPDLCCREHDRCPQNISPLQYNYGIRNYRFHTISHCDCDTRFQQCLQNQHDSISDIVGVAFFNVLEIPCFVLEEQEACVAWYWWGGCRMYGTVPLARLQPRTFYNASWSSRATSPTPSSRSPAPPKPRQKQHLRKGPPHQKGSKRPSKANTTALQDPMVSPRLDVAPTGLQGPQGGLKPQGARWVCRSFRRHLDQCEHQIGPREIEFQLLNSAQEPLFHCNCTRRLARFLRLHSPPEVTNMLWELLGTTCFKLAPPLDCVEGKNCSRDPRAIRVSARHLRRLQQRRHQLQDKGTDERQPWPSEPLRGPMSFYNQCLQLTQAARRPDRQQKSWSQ
Rin1 Abl inh: blocks binding of human Rin1 to Abl | inhibition, % at 7.35 µM | P00519+Q13671 | TR-FRET Rin1/Abl binding, biochemical | AID 588664 | 360,000 tested, 0.4% active; in the data active = inhibition above about 5%, passing the limit was not always enough
ARNT-TACC3 inh: ARNT/TACC3 interaction disruption; Q9Y6A5; AlphaScreen His-ARNT PAS-B/GST-TACC3 binding, luminescence; TACC3 fragment carries E629A point mutation; inhibition, % at 9.99 µM; 390,000 tested, 0.66% active; AID 623870;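 active = mean inhibition of replicates at least 50% and at least half of replicates each reaching 50%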
Numbers stand for hits; i = inactive; nt = no result shown. In the library only some 1.5% were active in any assay of this set; here they are far more common.

SMILES	AI-2 QS modul	sPLA2-III inh	Rin1 Abl inh	ARNT-TACC3 inh
C[C@@H]1CN([C@@H](C)CO)C(=O)c2cc(NC(=O)Nc3ccccc3)ccc2O[C@H]1CN(C)C(=O)Nc1ccc(C(F)(F)F)cc1	nt	nt	nt	i
Cc1ccc(Cc2c[nH]c(=S)s2)cc1	-89	i	i	i
C[C@H]1CN([C@@H](C)CO)C(=O)c2cc(NS(=O)(=O)c3cccs3)ccc2O[C@@H]1CN(C)C(=O)Nc1ccc(C(F)(F)F)cc1	nt	nt	nt	i
O=C(NNC(=S)Nc1ccc(F)c(Cl)c1)c1ccccc1Br	i	26	i	i
O=C(NCCc1cnc[nH]1)Nc1cccc(C(F)(F)F)c1	i	i	i	49
C[C@@H]1CN([C@@H](C)CO)C(=O)c2c(c3ccccc3n2C)-c2ccccc2CO[C@@H]1CN(C)C(=O)[C@H]1CCCN1C	nt	nt	nt	i
CC1=NN(c2ccc([N+](=O)[O-])cc2)C(=O)/C1=C\N(C)C	i	i	i	i
COC(=O)CCC(=O)OC1(C)C(=O)C=C2C=C(C3CC3)N(CCCCO)C=C2C1=O (stereo not drawn)	i	i	i	32
CN(C)c1ccc(Nc2nc(N)c3ccccc3n2)cc1	i	i	i	50
c1ccc(-c2noc(-c3ccco3)n2)nc1	i	i	i	nt
CCC(=O)NC(c1ccco1)c1cc(Cl)c2cccnc2c1OC (stereo not drawn)	nt	i	i	i
O=C(CN1C(=O)c2cccc3cccc1c23)Nc1ccc(S(=O)(=O)N2CCOCC2)cc1	-96	i	i	i
O=C(C[C@@H]1C[C@@H]2c3cc(NC(=O)Nc4ccccc4)ccc3O[C@@H]2[C@H](CO)O1)NCc1cccnc1	nt	nt	nt	i
O=C(N/N=C(\Cc1ncc[nH]1)c1ccccc1)c1ccncc1	i	i	i	64
CCCN1C[C@@H](C)[C@H](OC)CN(C)C(=O)c2cc(NS(=O)(=O)CC)ccc2OC[C@@H]1C	nt	nt	nt	i
CC1CCN(C(=O)Cn2cc3c(n2)CCCC3)CC1	i	i	i	47
CN(C)/N=C/c1c(O)ccc2ccccc12	i	i	i	i
CCCCc1ccc(S(=O)(=O)Nc2nnc(C)s2)cc1	-98	i	i	i
COc1ccccc1NC(=O)CCC(=O)Nc1cc(OC)c(NC(=O)c2cccs2)cc1OC	i	i	i	26
CC(=O)CC[C@H]1CC[C@]2(CCCN(S(=O)(=O)c3ccccc3)C2)O1	nt	i	nt	nt
CC1=Nc2cc(C(=O)O)ccc2Sc2ccc(C)cc21	-90	i	i	nt
COC(=O)[C@H]1[C@H](CO)[C@H]2Cn3c(ccc(C4=CCCCC4)c3=O)[C@H]2N1CCC(F)(F)F	nt	nt	nt	i
CCn1c(=O)cc(OCC(=O)N2CCCC2)c2ccccc21	i	i	9.0	i
CCCCCCN1C=C/C(=C\C=C(C#N)C#N)c2ccccc21	i	i	i	i
Cc1cc(NC(=O)c2cc(-c3ccccc3)on2)no1	i	i	i	i
SMILES	AI-2 QS modul	sPLA2-III inh	Rin1 Abl inh	ARNT-TACC3 inh
COC(=O)c1ccc(NCc2c(O)ccc(O)c2Br)cc1Cl	nt	34	i	i
CCOc1ccc(OCCCC(=O)N2CCN(S(=O)(=O)c3ccc(Cl)cc3)CC2)cc1	i	i	58	i
C[C@@H]1CN([C@@H](C)CO)C(=O)c2cccc(NC(=O)Nc3ccc(C(F)(F)F)cc3)c2O[C@H]1CN(C)Cc1ccc(Cl)c(Cl)c1	nt	nt	nt	i
O=S1(=O)N=C(N/N=C/c2cccs2)c2ccccc21	i	i	i	66
COCc1c(C(=O)N/N=C\c2ccccn2)nnn1-c1nonc1N	i	i	i	74
O=C(Nc1ccc(Br)cc1)c1cccc(-n2cnnn2)c1	i	i	i	i
O=[N+]([O-])c1ccc(O)c(/C=N/Nc2ccc(Cl)nn2)c1	i	i	i	58
COc1ccc(S(=O)(=O)Nc2ccc3c(c2)[C@H]2C[C@@H](CC(=O)O)O[C@H](CO)[C@H]2O3)cc1	nt	nt	nt	i
CC1CC(C)CN(C(=O)C2CCCN(c3ncnc4c3nc3n4CCCCC3)C2)C1 (stereo not drawn)	-76	i	i	i
Cc1cccc2cccnc12	nt	i	i	nt
CCCC#Cc1cnc2c(c1)C(=O)N([C@H](C)CO)C[C@H](C)[C@H](CN(C)S(C)(=O)=O)O2	nt	nt	nt	i
O=C(CNc1cccc(S(=O)(=O)N2CCCCCC2)c1)Nc1cccc([N+](=O)[O-])c1	nt	i	i	50
